Screen size: about 2,100 compounds; about 940 (45%) were called active. Inconclusive results (about 48%) are left out. The set was probably picked from earlier hits. This is one part of the list. A number with no mark means an inactive call. Calls follow the shape of the dose curve; as a rule, active = well fitted inhibition curve with a large enough effect; inconclusive = small, poorly fitted or top-dose-only effect; inactive = no such curve, though single readings can be large or run the other way.
Assay: Confirmatory qHTS for Inhibitors of ATXN expression; also: nearly all actives have a fitted effect of over 65% in size;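 as to activity change, negative = inhibition: 0% = DMSO vehicle wells and -100% = medium-only wells without cells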
Settings: ATXN2-luciferase reporter cells, luminescence, 24 h; series mostly up to 11.5 µM; activity change, negative = inhibition: at the top concentration
Summary of the method: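 A titration, incubated 24 h with reporter cells expressing ATXN2-luciferase. Luminescence (SteadyGlo) gives ATXN2 expression, multiplexed GF-AFC fluorescence gives viability; normalised to DMSO and medium-only wells.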
In the case of Cc1ccc(S(=O)(=O)c2c(N)n(CC3CCOC3)c3nc4ccccc4nc23)cc1 (stereo not given), the “activity change, negative = inhibition” value is reported as -14.3%.
With O=C(COc1ccccc1)NCC(=O)N/N=C/c1ccc(O)cc1O the Potency was 15.8 µM (active).
For CN(C)S(=O)(=O)c1ccc(-c2csc(N/N=C/c3ccco3)n2)cc1, the Potency was 2.82 µM (active).
With COc1ccc(N2CCN(C(=O)c3cc4c(C)nc5ccccc5c4o3)CC2)cc1 the Potency was 25.1 µM (active).
In the case of COc1ccc(-c2nc(NC(=O)C3CC(=O)N(c4ccc5c(c4)OCCO5)C3)sc2C)cc1 (stereo not given), the Potency is reported as 8.91 µM (active).
For COc1ccc(CC2C(=O)NC(C)C(=O)N(C)C3Cc4ccc(cc4)Oc4cc(ccc4O)CC(C(=O)NC(C)C(=O)NC(C)C(=O)N2C)N(C)C3=O)cc1 (stereo not given), the Potency was 0.251 µM (active).
For O=C(N/N=C/c1c(O)n(Cc2ccccc2)c(=O)c2ccccc12)c1cccnc1, the Potency was 15.8 µM (active).
In the case of Cc1nn(-c2ccccc2)c2nc(-c3cccs3)cc(C(=O)NN)c12, the Potency is reported as 14.1 µM (active).
With CC(C)(C)c1ccc(C(=O)N2CCCCCC2=O)cc1 the Potency was 1.78 µM (active).
In the case of Cc1ccc(-c2nc3ccc(Cl)cn3c2CC(C)(C)C)cc1, the “activity change, negative = inhibition” value is reported as -10.7%.
In the case of CCN(CC)CCC(=O)Nc1cccc2c1C(=O)c1ccccc1C2=O, the Potency is reported as 1.58 µM (active).
With O=C(CNc1ccccc1)N/N=C/c1c(O)ccc2ccccc12 the Potency was 0.562 µM (active).
For Cn1nnnc1Sc1ncnc2scc(Br)c12, the Potency was 28.2 µM (active).
In the case of Cc1cnc(NC(=O)CCCc2nc3ccccc3s2)s1, the Potency is reported as 1.41 µM (active).
For CC(=O)C(C(C)=O)c1c(Cl)c(O)c(O)c2c(C(=O)c3ccccc3)coc12, the Potency was 5.62 µM (active).
For COc1cc(C#Cc2c(-c3cncn3C)n(C)c3ccc(-c4cnc(OC)nc4)cc23)cc(OC)c1, the Potency was 3.16 µM (active).
For CC(C)(C)c1ccc(Oc2ccc(N)cc2)cc1, the Potency was 2.24 µM (active).
In the case of Cc1cc(Cl)c(C(=O)Nc2cccc(C(F)(F)F)c2)c(C)n1, the Potency is reported as 11.2 µM (active).
In the case of O=C(CCc1ccccc1)NC(c1cccs1)c1cc(Cl)c2cccnc2c1O (stereo not given), the Potency is reported as 2.24 µM (active).
For CCN1C(=O)C(CC(=O)Nc2ccc(OC)cc2)N(CCc2ccc(F)cc2)C1=S (stereo not given), the Potency was 2.82 µM (active).
With COc1ccc(-c2csc(NC(=O)c3ccccc3NS(=O)(=O)c3ccc(F)c(F)c3)n2)cc1 the Potency was 1.78 µM (active).
With COc1cccc(NC(=O)CSc2nc3ncc(Br)cc3[nH]2)c1 the Potency was 3.98 µM (active).
With O=C(CSc1n[nH]c(-c2ccccn2)n1)Nc1cccc(Cl)c1 the Potency was 3.55 µM (active).
For CCc1nc2c(OCCOc3ccc(F)cc3)cccn2c1N(C)C(=O)c1ccco1, the “activity change, negative = inhibition” value was -22.2% [at 57.5 µM].
For Cc1ccc(N=Nc2ccc(O)c3ncccc23)cc1, the Potency was 3.16 µM (active).
In the case of C=CCc1cccc(/C=N/NC(=O)CCC(=O)Nc2ccc(F)cc2)c1O, the Potency is reported as 3.55 µM (active).
With O=C(CNC(=O)c1ccccc1Br)N/N=C/c1ccccc1O the Potency was 15.8 µM (active).
In the case of Cn1ncc2c(N3CCN(c4ccc(Cl)c(Cl)c4)CC3)ncnc21, the Potency is reported as 1.58 µM (active).
With COc1cnc(-c2ccccn2)nc1Oc1ccc(Cl)c2ccccc12 the Potency was 3.16 µM (active).
With O=C(O)CSc1cc(NS(=O)(=O)c2cccc([N+](=O)[O-])c2)c2ccccc2c1O the Potency was 3.16 µM (active).
In the case of CC(=O)NC(c1ccccc1)c1cc(Cl)c2cccnc2c1O (stereo not given), the Potency is reported as 2.82 µM (active).
In the case of CN(C)c1ccc(C(=O)N/N=C/c2cc(Br)cc(Br)c2O)cc1, the Potency is reported as 1.41 µM (active).
With COC(=O)c1ccccc1S(=O)(=O)NNC(=O)Nc1ccccc1 the “activity change, negative = inhibition” value was -24.3%.
With CC(C)(CO)NCc1c(OCc2ccc(Cl)cc2)ccc2ccccc12 the Potency was 14.1 µM (active).
For O=C(NCCc1csc(-c2cccnc2)n1)c1cccc(Cl)c1, the “activity change, negative = inhibition” value was -25.2% [at 57.5 µM].
With C/C(=N\NC(=O)C(C)n1nc(C)c([N+](=O)[O-])c1C)c1ccccc1O (stereo not given) the Potency was 3.16 µM (active).
For O=S(=O)(Nc1cccc2cccnc12)c1ccccc1, the Potency was 1.58 µM (active).
For C/C(=N\NC(=O)c1cccc2ccccc12)c1ccccn1, the Potency was 0.708 µM (active).
With Cc1ccc(Nc2c(-c3ccccn3)nc3cc(C)ccn23)cc1 the Potency was 3.55 µM (active).
With CC[C@H]1CN2CCc3cc(OC)c(OC)cc3C2C[C@@H]1C[C@H]1NCCc2cc(OC)c(OC)cc21 (stereo not given in full) the Potency was 0.316 µM (active).
With CCOC(=O)c1c(CSc2nc(C)cc(C)c2C#N)n(C)c2cc(Br)c(OC(C)=O)cc12 the “activity change, negative = inhibition” value was -10.6% [at 57.5 µM].
In the case of O=C(N/N=C/c1c(O)ccc2ccccc12)c1cccc(C(F)(F)F)c1, the Potency is reported as 1 µM (active).
For O=C(COc1ccc(Cl)cc1)N/N=C/c1cccc2cccnc12, the Potency was 25.1 µM (active).
In the case of Cc1ccc(-c2cc(C(=O)N/N=C/c3ccccc3O)n[nH]2)o1, the Potency is reported as 7.08 µM (active).
With Cc1ccc(-c2cc(-c3ccccc3)nc(NN)n2)cc1 the Potency was 35.5 µM (active).

From PubChem BioAssay AID1745848 (National Center for Advancing Translational Sciences (NCATS), 2022)
Potency is read from the fitted curve at half-maximal effect.
